Screening results: PubChem BioAssay, National Center for Advancing Translational Sciences (NCATS)
HP1b binding inh – HP1-beta chromodomain-methylated histone interaction inhibition | AlphaScreen HP1-beta / biotin-H3K9me3 peptide binding | Potency, µM (highest dose often 114 µM), for inactives: at the top dose activity change, negative = inhibition, hits mostly inhibitors | actives 0.56% (n = 390,000); also: potency is read from the fitted curve at half-maximal effect; nearly all actives have a fitted effect of over 70% in size
Target sequence (P83916 whole entry, looked up): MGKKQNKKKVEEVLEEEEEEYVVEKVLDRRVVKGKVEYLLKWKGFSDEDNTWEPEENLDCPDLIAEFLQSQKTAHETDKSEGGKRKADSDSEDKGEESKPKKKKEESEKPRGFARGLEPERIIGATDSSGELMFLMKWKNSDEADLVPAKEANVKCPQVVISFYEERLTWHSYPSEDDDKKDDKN
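HP1-beta protein (50 nM final) preincubated 30 min at room temperature with biotinylated H3(1-18)K9me3 peptide (50 nM) in PBS pH 7.4, 0.01% Tween-20, then compound added for 30 min. AlphaScreen streptavidin donor/nickel chelate acceptor beads (10 ug/mL final), 30 min dark, luminescence read.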
BAZ2B block – inhibitors of human BAZ2B bromodomain; AlphaScreen BAZ2B-H3K14Ac peptide displacement; Potency, µM (doses to about 114 µM), for inactives: at the top dose activity change, negative = inhibition, most hits filed as inhibitors; actives 4.4% (n = 360,000); AID 504333; also: potency is read from the fitted curve at half-maximal effect; % is scaled to controls: 0 for no effect and ±100 for the full control effect; nearly all actives have a fitted effect of over 60% in size
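Multi-concentration screen (max 110 uM) measuring displacement of acetylated histone H3 peptide from BAZ2B by AlphaScreen, using 50 nM protein, 50 nM peptide and 10 ug/mL streptavidin donor plus Ni-chelate acceptor beads.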
JMJD2A Tudor – inhibitors of human JMJD2A Tudor domain | AID 504339 | actives 4.4% (n = 390,000) | Potency, µM (top dose mostly 114 µM), inactives show at the highest dose activity change, negative = inhibition, usual class: inhibitors | AlphaScreen JMJD2A-Tudor / H3K4me3 peptide binding | O75164; also: potency is read from the fitted curve at half-maximal effect; % is scaled to controls: 0 for no effect and ±100 for the full control effect; nearly all actives have a fitted effect of over 50% in size
PI5P4K alpha inh – inhibitors of human PI5P4K alpha | P48426 | PI5P4Kalpha enzyme, ADP-Glo luminescence, 60 min; hits give low values | max response, % | actives 1.2% (n = 330,000); active = max response of -50% or lower; inconclusive = between -30% and -50%; inactive = -30% or higher; also: value at the top dose of about 77 µM; % is scaled to controls: 0 for no effect and ±100 for the full control effect
Target sequence (P48426 whole entry, looked up): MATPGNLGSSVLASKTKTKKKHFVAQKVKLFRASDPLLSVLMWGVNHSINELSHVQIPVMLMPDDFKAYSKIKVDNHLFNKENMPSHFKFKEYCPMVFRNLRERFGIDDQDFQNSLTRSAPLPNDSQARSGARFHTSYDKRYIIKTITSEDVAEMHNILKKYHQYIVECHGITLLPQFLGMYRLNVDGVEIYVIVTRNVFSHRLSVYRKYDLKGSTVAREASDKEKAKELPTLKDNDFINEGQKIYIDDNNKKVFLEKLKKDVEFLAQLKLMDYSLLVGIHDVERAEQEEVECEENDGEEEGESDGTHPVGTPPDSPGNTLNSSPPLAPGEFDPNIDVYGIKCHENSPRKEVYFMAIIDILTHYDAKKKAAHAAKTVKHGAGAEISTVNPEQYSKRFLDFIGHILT
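Enzyme plus substrate dispensed, test compounds pinned in, then ATP (5 microM final) added. After 60 min at RT, ADP-Glo reagent 1 for 45 min and reagent 2 for 30 min preceded luminescence imaging.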
KDM4E inh – blocks human JMJD2E demethylase activity | B2RXH2 | JMJD2E catalytic domain, FDH-coupled NADH fluorescence (FDH is formaldehyde dehydrogenase) | Potency, µM (top dose mostly 57.1 µM), without a hit: at the highest dose activity change, negative = inhibition, hits mostly inhibitors | actives 1.6% (n = 230,000) | AID 2147; active = well fitted inhibition curve with a large enough effect, not every such curve was filed as active; inconclusive = small, poorly fitted or top-dose-only effect, or another doubt; inactive = no such curve, though single readings can be large or run the other way;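 also: potency is read from the fitted curve at half-maximal effect; 0% = wells with enzyme and -100% = buffer wells without enzyme; nearly all actives have a fitted effect of over 50% in size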
L3MBTL1 inh – blocks human L3MBTL1; Q9Y468; AlphaScreen L3MBTL1–H3K9me1 peptide binding; Potency, µM (doses to about 57.1 µM), without a hit: top-dose activity, negative = inhibition, hits mostly inhibitors; actives 0.66% (n = 230,000); AID 485360; also: potency is read from the fitted curve at half-maximal effect; % is scaled to controls: 0 for no effect and ±100 for the full control effect; nearly all actives have a fitted effect of over 60% in size
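First, the protein-peptide complex forms for 30 min at room temperature (L3MBTL1 50 nM, biotinylated H3K9me1 peptide 75 nM). Next, compounds are pin-transferred and incubated 30 min. Finally, AlphaScreen beads are added and read after 30 min.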
The depositor's hits bear a star; [ ] = dose if it differs, or a comment. Only some compounds are listed: those with a hit (about 5.7% of all), similar ones and a draw of the others. Unless noted, calls follow the shape of the dose curve; as a rule, active = well fitted inhibition curve with a large enough effect; inconclusive = small, poorly fitted or top-dose-only effect; inactive = no such curve, though single readings can be large or run the other way.

Results for Cc1ccc(CNC(=S)Nc2ccc3c(c2)c(=O)n(C)n3Cc2cccc(C(F)(F)F)c2)cc1 ?
PI5P4K alpha inh: -25.4

Results for CC[C@]1(C(=O)OC)[C@H]2C(=O)N(Cc3ccccc3)C(=O)[C@H]2[C@H]2CN=C(SCC3CC3)N21 ?
HP1b binding inh: 18.8%; JMJD2A Tudor: 79.4µM*; PI5P4K alpha inh: 5.7; L3MBTL1 inh: 31.5%

What do the screens show for `Cc1ccc(NNS(=O)(=O)c2ccc(C)cc2)cc1`?
HP1b binding inh: inconclusive; BAZ2B block: 20µM*; JMJD2A Tudor: 3.16µM*; PI5P4K alpha inh: -62.6*; KDM4E inh: 17.8µM*; L3MBTL1 inh: 5.1%

What do the screens show for `Cn1c(NC(=O)c2ccccc2)c(-c2ccccn2)c(=O)c2ccccc21`?
HP1b binding inh: 6.8%; BAZ2B block: 8.1%; JMJD2A Tudor: 31.6µM*; KDM4E inh: 4.3%

How did c1ccc(-[n+]2nc(Nc3cccc4ccccc34)sc2-c2c3ccccc3cc3ccccc23)cc1 do in these assays?
HP1b binding inh: inconclusive; BAZ2B block: 3.55µM*; JMJD2A Tudor: 2.51µM*; PI5P4K alpha inh: -16.2; L3MBTL1 inh: inconclusive

What do the screens show for `COc1cccc2c1C(=O)c1c(O)c3c(c(O)c1C2=O)C[C@@](O)(C(=O)CO)C[C@@H]3OC1CC(N)C(O)C(C)O1` (some centres not stated)?
HP1b binding inh: inconclusive; JMJD2A Tudor: inconclusive; PI5P4K alpha inh: -16.1

How did CC/C(=N\Nc1ccnc2cc(Cl)ccc12)c1ccc(O)cc1 do in these assays?
HP1b binding inh: -33.6%; BAZ2B block: inconclusive; JMJD2A Tudor: inconclusive; PI5P4K alpha inh: 7.0

Results for Cc1cc(C([O-])=C(C(=S)Nc2ccc(F)cc2)[n+]2ccccc2)c(C)n1-c1ccc(F)cc1 ?
HP1b binding inh: 50.1µM*; PI5P4K alpha inh: -5.0

Results for O=C(NCCCc1cnc[nH]1)NCCCN(Cc1ccc(Cl)cc1)c1ccc(Br)cn1 ?
HP1b binding inh: inconclusive; JMJD2A Tudor: 44.7µM*

How did O=C1c2ccccc2C(Nc2ccc3c(c2)OCCO3)N1Cc1ccc2c(c1)OCO2 (configuration not stated) do in these assays?
HP1b binding inh: -25.0%; BAZ2B block: 35.5µM*; JMJD2A Tudor: 39.8µM*; PI5P4K alpha inh: 9.2; KDM4E inh: -9.2%; L3MBTL1 inh: inconclusive

How did C=CC[n+]1c(C)csc1Nc1cccc(Br)c1 do in these assays?
HP1b binding inh: inconclusive; JMJD2A Tudor: inconclusive; PI5P4K alpha inh: 27.0; KDM4E inh: -6.9%; L3MBTL1 inh: -18.0%

What do the screens show for `Nc1ccccc1-c1nnc(-c2ccccc2N)n1N`?
HP1b binding inh: 40.3%; BAZ2B block: inconclusive; JMJD2A Tudor: -9.0%; PI5P4K alpha inh: 0.2; KDM4E inh: 10.4%; L3MBTL1 inh: 0.3%[11.4 µM]

What do the screens show for `Cc1c(C(O)(c2ccccc2)c2ccccc2)[n+]2ccccc2n1C`?
JMJD2A Tudor: -15.0%

How did O=C1C(=C(c2ccccc2)c2ccccc2)Nc2ccccc21 do in these assays?
HP1b binding inh: 15.8µM*; BAZ2B block: 11.2µM*; JMJD2A Tudor: 28.2µM*; PI5P4K alpha inh: 5.4; KDM4E inh: 6.1%

What do the screens show for `CC(=O)c1ccc(S(=O)(=O)N2CCN(CC(=O)Nc3ccnn3C3CCCC3)CC2)cc1`?
HP1b binding inh: 31.7%; JMJD2A Tudor: -9.4%; PI5P4K alpha inh: -0.6

What do the screens show for `O=C(/C=C/c1ccccc1Cl)c1ccccc(=O)c1O`?
HP1b binding inh: inconclusive; BAZ2B block: 56.2µM*; JMJD2A Tudor: inconclusive; PI5P4K alpha inh: -28.9; KDM4E inh: 14.1µM*; L3MBTL1 inh: -2.9%

What do the screens show for `C=CCn1c(=O)[nH]c2cc(C(=O)N3CCN(c4cccc(Cl)c4)CC3)ccc2c1=O`?
HP1b binding inh: 0.3%; BAZ2B block: -14.0%; JMJD2A Tudor: -34.0%; PI5P4K alpha inh: -52.6*; KDM4E inh: -1.1%; L3MBTL1 inh: inconclusive

What do the screens show for `O=C(NC(NNc1ccc([N+](=O)[O-])cc1)(C(F)(F)F)C(F)(F)F)c1ccc(Cl)cc1`?
HP1b binding inh: -31.7%; BAZ2B block: -38.9%; JMJD2A Tudor: inconclusive; PI5P4K alpha inh: -67.0*; KDM4E inh: -9.2%

Results for Cc1onc(-c2ccccc2Cl)c1C(=O)Nc1nn[nH]n1 ?
HP1b binding inh: 19.3%; BAZ2B block: 79.4µM*; JMJD2A Tudor: 56.2µM*; KDM4E inh: 1.6%; L3MBTL1 inh: 7.0%

How did COC(=O)N[C@@H](c1cccc(C)c1)C(C(C)=O)C(=O)OC (some centres not stated) do in these assays?
KDM4E inh: -2.6%

How did Cn1c2cc(Br)sc2c2cnn(Cc3ccccc3F)c(=O)c21 do in these assays?
JMJD2A Tudor: 0.7%

How did Oc1ccc(Br)cc1/C=N/n1c(C2CCCCC2)n[nH]c1=S do in these assays?
HP1b binding inh: -18.4%; BAZ2B block: inconclusive; JMJD2A Tudor: inconclusive; PI5P4K alpha inh: -13.4

Results for COc1cc(C(=O)Nc2ccccc2OCc2cc(=O)n3cc(C)sc3n2)cc(OC)c1OC ?
HP1b binding inh: 50.7%; BAZ2B block: -1.5%; JMJD2A Tudor: -18.9%

How did N#CCc1nc2ccc(S(=O)(=O)N3CCOCC3)cc2s1 do in these assays?
HP1b binding inh: 24.0%; BAZ2B block: -20.5%; JMJD2A Tudor: -26.4%; PI5P4K alpha inh: -63.6*; KDM4E inh: 4.4%; L3MBTL1 inh: -14.2%

What do the screens show for `O=[N+]([O-])c1cc(/C=N/N2CCN(Cc3ccccc3)CC2)ccc1Cl`?
HP1b binding inh: inconclusive; BAZ2B block: 11.2µM*; JMJD2A Tudor: inconclusive; PI5P4K alpha inh: 4.6; KDM4E inh: -5.3%; L3MBTL1 inh: -8.3%

Results for COc1cc(/C=N/NC(=O)Cc2ccc(Br)cc2)cc(OC)c1O ?
HP1b binding inh: 2.1%; BAZ2B block: 2.9%; JMJD2A Tudor: -1.9%; PI5P4K alpha inh: -5.4; KDM4E inh: inconclusive; L3MBTL1 inh: 2.7%

Results for O=C(NN1CCCCC1)NN1CCCCC1 ?
PI5P4K alpha inh: -2.2

How did CC(OCc1ccccc1)C(NC(=O)OC(C)(C)C)C(=O)NC1COC2CC(n3cc(F)c(=O)[nH]c3=O)OC12 (configuration not stated) do in these assays?
HP1b binding inh: 30.6%; JMJD2A Tudor: -6.9%
